# The full ranking holds about 25,000 sequences; the median of “ln(normalized median fluorescence intensity)” is about 7.1, and the highest 2% start at about 10. The list comes from a sample in which the highest values are over-represented; it also holds similar and randomly drawn sequences.
# Tested on: PfSIP2 AP2 domain 1 (GST-tagged)
# Assay: gcPBM binding intensity (ln(normalized median fluorescence intensity)); higher = stronger DNA binding
# How it was run: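 Using an Agilent 4 × 180k array, primer-extended double-stranded 36-bp intergenic genomic probes and negative controls were exposed for 1 h to GST-fused P. falciparum DNA-binding domains expressed in E. coli. Binding was carried out in 1× PBS with 1% milk, 0.2 mg/ml BSA, 0.5% salmon testes DNA and 0.03% Triton X-100, and protein was detected with Alexa488 anti-GST antibody and a 488 nm scan. Binding intensity is the highest Masliner-normalised natural-log median intensity across replicate spots of either probe orientation.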
row,Sequence,gcPBM binding intensity (ln)
1,CTTCTGGACAGGAATGCACACATTTTTTTTTCTTTT [CACACA_site1807],7
2,TTTAGTTTTTATATAGCACACATATTGTGATTATGT [CACACA_site8316],6.96
3,AAAAATTAACAAAAGGTGCAAACAAATAGTGGTTTT [GTGCAC_site9998],10.8
4,AAAATCTAATATAATGCACACATAAAAAAAAAATCA [CACACA_site8871],7.17
5,TCAGATCCATAGAAGGTGCAAATAACAAAAATACAA [GTGCAC_site9610],10.9
6,AAAAAATAAGATTGTACACACATAAATTCTTTGTCA [CACACA_site2089],6.85
7,AAAAAAAAAAAAAATACACACATATTTTATAGGGGA [CACACA_site3261],7.19
8,AATAAATAGATATATACACACATATATGTGTACATA [CACACA_site7476],7.06
9,TATATTTCTTCTATAACATGCAGATATATGAAAATA [TGCATGCA_site971],7.11
10,ATTCTATAGAAACACACACACATGCATGCACCTATA [CACACA_site107],11.7
11,GTGTATTTTCTGCGCACACACATGCAAAAAGAAATA [CACACA_site1148],8.26
12,AGTGTGTGTAATAAAGTGCATTAAAAATGACACGTA,8.55
13,AAATATAATTAATGATGTACACTTATAGATATTGAT [XGTACX_site8435],7.09
14,ATTTATATGCACCATTGTACGTTTTATAAAGTTTGG [XGTACX_site3755],10.7
15,TTAAGTAGTACATACACACACATATACAAAAAGAAA [CACACA_site3972],7.3
16,TTTGAAAAGTATGAGGTGCAAAAAATGTAATGAAAT,10.2
17,GTCCTTCATCATATTTAACACACAGAGAAAAAGCGG [CACACA_site7979],7.68
18,ATATTATAGATATACACACACACATGCATGCACATA [CACACA_site6203],8.64
19,TAAAATATTATCTACGCACACATTAAAATAAAAAAA [CACACA_site3709],7.17

row,Sequence,gcPBM binding intensity (ln)
1,TTATTAAATTCATAAGTGCATTTATGATTAATTTTT [GTGCAC_site9749],9.08
2,ATATGGAATGATCATAGTACATAATTTAAAATTTTA [XGTACX_site3568],6.74
3,ATATATATATATATTGTGCACAAAAAAAAATAAGCA,9.29
4,GTAAATATTAATAAAAGTACATATGTAGCATATGGA [XGTACX_site5219],7.09
5,TATCTTCATATATGGTGTACAGATTTTTTTTTTTTT [XGTACX_site5545],7.26
6,ATATATATGTATATGTGTACTTATATTTGTCATTTT [XGTACX_site1317],7.11
7,TACAACAATTTTTGCACACACCAAAACATAAAATAA [CACACA_site4964],7.52
8,GCAAGGTCCACACTGGTGCATTAAAAATAAAATATA [GTGCAC_site9956],10.4
9,ATATGTTATATAAATATATATATATATATATATATA [TGCATGCA_negctrl_site594],9.55
10,TACATATAAATAATAACACACACCTAGGTACATGGA [CACACA_site838],6.89
11,TCACATTTTGGACACGTGCACATATATTTGATACAT,8.43
12,TACTATATCGATACCAGTACAGATTTATAAATAATA [XGTACX_site7491],6.94
13,AATAATAAAATAAAGGCATGCACAATATGCTATAAA [TGCATGCA_site645],7.49
14,AAAGAAATAAGGTGCACACATATACATATATATATA [CACACA_site429],11.9
15,ACATATATATATATATATAATATTTTATATTTATTA [CACACA_negctrl_site713],7.49
16,ATATGTATAAATATAAATATATATATATATATATAT [CACACA_negctrl_site705],9.63
17,AGGAATATAAAGTGCACACATAATTTGGGGGCAAAA [CACACA_site258],11.7
18,AATTAAAAAATTATCACACATATATATATATATATA [CACACA_site5789],9.53
19,TTTTTTAAATATTAAAAATGGGATCTTATAACATAT [GTGCAC_negctrl_site666],6.91

row,Sequence,gcPBM binding intensity (ln)
1,TTTAGTGAGTTTGTTGTGCACTGAAAAAATTACAAT,10.5
2,TTTCTATATTGGCATACATGCAAGAACGAAAAGATT [TGCATGCA_site117],7.09
3,TTTGTTTTTCATAGTGCACACATAACCAAAAATAGT [CACACA_site9030],10.5
4,AAAAAAAAAAAAAAAGTGCATTAATAAATTTTAATA,9.57
5,TATATATTCATAAAGTGTACATGTTTATATATATAT [XGTACX_site7585],8.48
6,ATATTAAACAAACACACACACATATATATATATATA [CACACA_site3383],9.67
7,TATATGGAGAGATATGCACACTGTATGAATGCCCCC [CACACA_site8853],9.32
8,TCATATTTCCATAGGAGTACATAAAAAAAATAATAT [XGTACX_site7601],7.06
9,ATAATAAAAATAAGAGAATAAAAATGCAATTTAATG [CACACA_negctrl_site878],6.81
10,TCTAACATATCTTTAATACACACTTAAAAAAGTACT [CACACA_site652],7.03
11,ACATTATGTCATAAATGTACACATACATATACATAC [XGTACX_site8998],7.11
12,TATTTGATAAATTATACACACACAATATATATAAAA [CACACA_site8625],6.94
13,ATATGTACGCAAGGTGCACACTGGTGCATTAAAAAA [CACACA_site1801],12.3
14,TTTTGTCAACATTTTTATATTAGGTCTTGAACGATT [GTGCAC_negctrl_site72],6.9
15,TATATATATAGAAATGCATGTTAATAAAAGTTATAA [TGCATGCA_site947],8.13
16,ATTAAAGAGAGACATCAACACACATACGTATGTATA [CACACA_site8393],6.94
17,TAAGAAATAAATAGTACACACATAGACACACGCACA [CACACA_site6821],8
18,ATAATATATAATATAGTGCATTATTTATTAATTAAT [GTGCAC_site9852],10.1
19,AATATAAATATAAATATAAATATATATATATATATA [TGCATGCA_negctrl_site603],9.38
